Results as given in PubChem BioAssay AID485297 (National Center for Advancing Translational Sciences (NCATS), 2010).
In all, about 320,000 compounds went through this assay and about 9,100 (2.8%) were called active. About 3% were inconclusive and are not listed. Only a selection was taken, and actives are over-represented in it overall. A number with no mark means an inactive call. Calls follow the shape of the dose curve; as a rule, active = well fitted activation curve with a large enough effect; inconclusive = small, poorly fitted or top-dose-only effect; inactive = no such curve, though single readings can be large or run the other way.

assay: qHTS Assay for Rab9 Promoter Activators; details: Huh7 Rab9 promoter-luciferase reporter, luminescence, 24 h; series mostly up to 9.22 µM; activation, negative = inhibition: at the top concentration; also: nearly all actives have a fitted effect of over 60% in size; as to activation, negative = inhibition: % of control where 0% means no effect
Source text: NIH Chemical Genomics Center [NCGC] NIH Molecular Libraries Probe Production centers Network [MLPCN] MLPCN Grant: MH089537-01 Assay Submitter (PI): Yiannis A. Ioannou NCGC Assay Overview: Niemann Pick Type C (NPC) is a rare neurodegenerative lipidosis that is characterized by lipid storage in the endosomal/lysosomal system. Treatment modalities for this devastating disease are currently non-existent due to the severe obstacles associated with accessing the central nervous system with proteins or genes (Ioannou, 2000). We have developed a new paradigm, termed "Orphan Receptor Bypass Therapy" (ORByT), to address these disorders. This paradigm posits the existence of endogenous "suppressor" proteins whose expression can dramatically improve LSD pathogenesis. The goal is the identification/discovery of small chemical compounds that can modulate the expression of these proteins and provide a new treatment modality for these devastating disorders. One such protein whose overexpression reverses aspects of the NPC phenotype is Rab9. We have developed and optimized a cell based luciferase reporter assay in 1536 well format for the identification of up-regulators of the Rab9 promoter.
The Rab9 promoter is cloned in front of the luciferase reporter gene, therefore […] promoter activation results in luciferase expression. Frozen stock of the Rab9 promoter transfected Huh7 cells were obtained from the laboratory of Dr. Yiannis Ioannou (The Mount Sinai School of Medicine, New York, NY). Cells were propagated and maintained at NCGC in medium containing RPMI-1640 supplemented with 10% FBS, 2mM L-glutamine, and 50ug/ml penicillin/streptomycin. Cells were harvested in and plated for assays in OP-MEM I reduced-serum medium supplemented with 10% FBS. The Amplite luciferase reporter gene assay kit was purchased from ABD Bioquest and prepared/stored according to manufacturers recommendations. qHTS Assay Setup: 1.Dispensed 5ul of Huh7 cells stably expressing Rab9-luciferase at a density of 1500 cells per well 1536-well plates. 2.Incubate cells at 37C, 5% CO2, and 95% humidity for 2 hours. 3.Transferred 23nl per well of compound in DMSO solution. 4.Incubated at 37C, 5% CO2, and 95% humidity for 24 hours. 5.Dispensed 3ul per well of Amplite reagent(ABD Bioquest) per well. 6.Incubate at ambient for 10 minutes. 7.Read using the luminescence protocol on the ViewLux plate reader (Perkin Elmer).
Potency is read from the fitted curve at half-maximal effect.

Row | Structure (SMILES) | activation, negative = inhibition | Potency
1 | COc1ccc(NS(=O)(=O)c2ccc3oc(SCC(N)=O)nc3c2)cc1 | -5.39% | 
2 | O=c1cc(CCl)nc2scc(-c3ccccc3)n12 | -4.65% | 
3 | CC(=O)Nc1ccc(S(=O)(=O)N(C)c2nc3ccccc3nc2Cl)cc1 | -2.81% | 
4 | CCSc1ccccc1C(=O)Nc1ccc2c(c1)OCO2 | 23.9% | 
5 | O=C(Nc1ccccc1F)c1ccc2c(c1)OCO2 |  | 2820 nM (active)
6 | CCOc1cccc(-n2nnnc2-c2ccc(OC)cc2)c1 | -39.7% | 
7 | COc1ccc(/C=N\NC(=O)c2sc(N)nc2C)cc1OC | 1.81% | 
8 | CSc1ccc(C#N)cc1NC(=O)c1cccc(Cl)c1 | -1.51% | 
9 | CCOC(=O)c1ccc(NC(=O)c2cccnc2)cc1 | 27.2% | 
10 | O=S(=O)(NCCc1ccccn1)c1cc(Cl)cc(Cl)c1O | 7.45% | 
11 | CN(CC(=O)Nc1ccc(OC(F)(F)F)cc1)C(=O)C1CCC1 | -5.11% | 
12 | CCC1(C)CC(=O)NC1=O (stereo not drawn) | 7.83% [at 46.1 µM] | 
13 | CC(C)Cc1cc(C(=O)NCCc2ccccc2)no1 |  | 3160 nM (active)
14 | O=C(Nc1cccc2cccnc12)c1cccc(Cl)c1 | 2.18% | 
15 | N#Cc1ccc(OCc2nnc(-c3ccc([N+](=O)[O-])cc3)o2)cc1 | 29.6% | 
16 | Cc1ccc(C(=O)c2c(NC(=O)c3ccccc3)sc(C)c2C)cc1 | -0.247% | 
17 | CN(C)S(=O)(=O)c1cc(C(=O)Nc2ccn(C)n2)c(Cl)cc1Cl | -3.56% | 
18 | CSc1ccccc1OCc1cc(C(=O)N(C)CCc2c(C)n[nH]c2C)no1 | 20.2% | 
19 | CCOCc1c(C(=O)N2CCN(Cc3ccc(Br)s3)CC2)oc2ccccc12 | -5.16% | 
20 | O=C(c1ccncc1)N1CCN(c2ccc3ccccc3n2)CC1 | -12.5% | 
21 | O=C(CNC(=O)C(c1ccccc1)c1ccccc1)N/N=C\c1ccc2c(c1)OCO2 | 8.43% | 
22 | O=C(CN1CCCSc2ccccc21)N1CCN(S(=O)(=O)c2cccc(F)c2)CC1 | -7.54% | 
23 | COc1ccc(OCc2cc(C(=O)N3CCCC3)no2)c2ccccc12 |  | 3980 nM (active)
24 | Cc1cccc(NS(=O)(=O)c2ccc(C)c(C(=O)NCC(c3ccccc3)N(C)C)c2)c1 (stereo not drawn) | -1.19% | 
25 | COc1ccc2c3c(c(=O)oc2c1)C1O[C@](CCCCN2C(=O)c4ccccc4C2=O)(Cc2c1ccc1ccccc21)O3 | -1.17% [at 1.84 µM] | 
26 | Nc1nonc1C(=O)NCCc1ccccc1 | -3.41% | 
27 | N#CC1(NC(=O)COC(=O)CCN=C2NS(=O)(=O)c3ccccc32)CCCCC1 | 3.55% | 

Row | Structure (SMILES) | activation, negative = inhibition | Potency
28 | O=C(Nc1nnc(-c2ccccc2F)s1)c1ccccc1F |  | 708 nM (active)
29 | O=C(CN1CCN(c2ccccc2O)CC1)NC(=O)NCc1ccccc1 | 0.0733% | 
30 | COc1ccc(/C=N/NC(=O)c2ccc3c(c2)OCCO3)c(OC)c1 | 1.01% | 
31 | COc1ccc(NC(=O)COC(=O)c2n[nH]c3ccccc23)c(OC)c1 | 3.04% | 
32 | Cc1cc(O)cc(O)c1C(=O)Cc1cnn(-c2ccccc2)c1 | 1.31% | 
33 | NC(=O)Cc1ccc2c(c1)[nH]c1ccccc12 | -2.9% | 
34 | CCOc1cc(/C=C/C(=O)OCC(=O)NCCN2C(=O)CSC2=O)ccc1OCC(C)C | 18.5% | 
35 | COc1ccccc1Nc1nnc(SC(C)C(=O)NC2CC2)s1 (stereo not drawn) | -3.09% | 
36 | CC(C)CNC(=O)C(=O)Nc1ccc(N(C)C)cc1 |  | 3160 nM (active)
37 | CN(CC(=O)Nc1c(Cl)cccc1Cl)C(=O)CC1OC(=O)c2ccccc21 (stereo not drawn) | -4.49% | 
38 | CSc1ncccc1C(=O)Nc1ccc2c(c1)OCO2 | -1.7% | 
39 | O=C(Nc1cccc(F)c1)NC1CCCc2ccccc21 (stereo not drawn) | 1.16% | 
40 | COc1ccc(C(=O)CSc2nnnn2C)c(OC)c1 | -1.76% | 
41 | Cc1nc2ccc(NC(=O)C3CCCCC3)cc2s1 | 24.9% | 
42 | CCc1ccccc1S(=O)(=O)Cc1ccc(C(=O)NCCc2ccccc2)o1 | 4.39% | 
43 | Cc1cc(NC(=O)CCC(=O)N(CC(=O)NCC2CCCO2)c2ccccc2)no1 (stereo not drawn) | 3.92% | 
44 | CCOc1ccc2cc(C#N)c(SCC(=O)OC)nc2c1 |  | 1580 nM (active)
45 | COc1ccccc1-c1sc2ccccc2c1-c1ccc(Br)nc1 | -7.9% | 
46 | Cc1csc2nc(COC(=O)c3cccc(N(C)C)c3)cc(=O)n12 |  | 2820 nM (active)
47 | CCN(CC(=O)Nc1ccc(NC(C)=O)cc1)C(=O)CSC(=S)N1CCCC1 | -2.35% | 
48 | COC(=O)c1ccc(N2CCOCC2)c(NC(=O)c2ccc3c(c2)OCCO3)c1 | 3.46% | 
49 | CC(=O)c1c(C)[nH]c(C(=O)Nc2cc(S(=O)(=O)N(C)C)ccc2C)c1C | 15% | 
50 | Cc1ccc(-c2nc(COC(=O)c3c(C)noc3C)cs2)cc1 |  | 3550 nM (active)
51 | Cc1onc(-c2ccccc2)c1C(=O)N1CCN(S(=O)(=O)c2ccccc2C(F)(F)F)CC1 | 1.61% | 
52 | COc1cccc(OCC(=O)Nc2ccccc2C(N)=O)c1 |  | 2820 nM (active)
53 | O=C(Nc1ccccc1F)c1ccc(S(=O)(=O)N2CCCCCC2)cc1 | 24.5% | 
